Screen size: about 330,000 compounds; about 930 (0.28%) were called active. What follows is part of a selection rich in actives, with near analogues and random picks from the rest. Unmarked numbers belong to inactive results.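 The calls were made as follows: active = inhibition of at least 40% at 20 µM, with no more than 30% in the related APOBEC3A deaminase screen; inactive = the rest.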
The compounds below were run against DNA dC->dU-editing enzyme APOBEC-3G (Homo sapiens) (UniProt Q9HC16) (assay: inhibition of human A3G ssDNA deamination – biochemical, fluorescence, single-stranded DNA substrate, uHTS, primary screen (AID 493012;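 also: plate controls were DMSO wells with A3G for no effect and wells lacking A3G enzyme for full effect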)). Conditions: recombinant A3G, ssDNA deamination FAM/TAMRA fluorescence; at 20 µM; hits give high values.
Chain of DNA dC->dU-editing enzyme APOBEC-3G (Homo sapiens) (Q9HC16 whole entry, looked up): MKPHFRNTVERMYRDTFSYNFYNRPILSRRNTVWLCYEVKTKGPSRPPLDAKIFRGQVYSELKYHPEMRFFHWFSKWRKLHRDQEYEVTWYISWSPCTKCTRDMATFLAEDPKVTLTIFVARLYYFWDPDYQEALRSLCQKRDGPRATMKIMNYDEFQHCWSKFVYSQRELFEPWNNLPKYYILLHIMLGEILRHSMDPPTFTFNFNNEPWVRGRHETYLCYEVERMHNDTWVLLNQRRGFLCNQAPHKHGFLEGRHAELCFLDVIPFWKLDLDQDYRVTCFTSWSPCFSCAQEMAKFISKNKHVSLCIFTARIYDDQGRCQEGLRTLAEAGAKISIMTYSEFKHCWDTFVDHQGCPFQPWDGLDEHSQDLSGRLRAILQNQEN
Work on `Nc1c(NCCc2ccccc2)c2ccccc2oc1=O` yielded an inhibition of -2.86%. `CC(=O)Nc1ccc(S(=O)(=O)Nc2ccc(N3CCCCC3)cc2)cc1` was tested, and the inhibition was -1.93%. Compound `CCOC(=O)C(C)Sc1nnc(CSc2nc3nc(C)cc(C)n3n2)o1` (configuration not stated) has an inhibition of -3.96%. In the case of `CSCCC(NS(=O)(=O)c1ccc(C)cc1)C(=O)NCCc1c[nH]c2ccccc12` (configuration not stated), the inhibition is reported as -1.39%. `CC(C)NC(=O)NC(=O)COC(=O)c1ccc(NC(=O)CC#N)cc1` was tested, and the inhibition was -1.25%. For `CCc1nnc(NC(=O)C2CCN(C(=O)c3ccccc3C)CC2)s1`, the inhibition was -4.15%. In the case of `COc1cccc(CN2CCN(Cc3ccc4cccc(F)c4n3)CC2CCO)c1` (configuration not stated), the inhibition is reported as -9.71%. In the case of `Nc1ccccc1SC(C[N+](=O)[O-])c1ccccc1` (configuration not stated), the inhibition is reported as 75.7% (active). `O=c1cnnc(Nc2ccccc2)[nH]1` showed an inhibition of -1.93%. For `S=c1[nH]nc(Nc2ccccc2)s1`, the inhibition was 42.7% (active). `COc1cccc(NC(=O)CSc2nnc(C3CCCCC3)n2N)c1` showed an inhibition of -9.04%. For `FC(F)(F)C1CCCN(c2nsc3ccccc23)C1` (configuration not stated), the inhibition was 72.5% (active). With `COc1ccc(OCc2n[nH]c(=S)n2N)cc1` the inhibition was 59.6% (active). `O=C(NC(=S)Nc1ccc2oc(=O)ccc2c1)c1ccc(-c2cccc(Cl)c2Cl)o1` showed an inhibition of -0.008%. For `COc1ccc(/C=N/n2nnnc2N)cc1OC`, the inhibition was -3.77%. For `COc1ccc(Cc2n[nH]c(=S)n2NC(=O)Nc2ccc(C)cc2)cc1`, the inhibition was 26.9%. For `COc1ccc(C2(C)ON(c3ccccc3C(F)(F)F)C2=O)cc1` (configuration not stated), the inhibition was -6.81%. `COc1cccc(NC(=O)N2CCCC2C(=O)NC2CCCCC2)c1` (configuration not stated) gave an inhibition of -7.25%. `COC(=O)c1ccc2c(=O)n(CCN3CCOCC3)c(SCC(=O)Nc3cccc(OC)c3)nc2c1` was tested, and the inhibition was -3.78%. With `Cc1ccc(S(=O)(=O)N2CCN(S(=O)(=O)N3CCOCC3)CC2)cc1` the inhibition was -5.83%. Compound `N=c1c2c3c(sc2ncn1CCCN1CCOCC1)CCCCC3` has an inhibition of 2.15%. `Cc1ccc(NC(=O)CN(C)C(=O)c2ccc(Cl)c(S(=O)(=O)NCc3ccco3)c2)cc1` was tested, and the inhibition was -5.2%. For `Cc1n[nH]c(=S)n1/N=C/c1ccc(Br)o1`, the inhibition was 40.4% (active). `Cc1ccc(S(=O)(=O)CC(=O)Nc2sc(C)c(C)c2C(N)=O)cc1` showed an inhibition of 19.4%. In the case of `CCN(CC)S(=O)(=O)c1cccc(-c2n[nH]c(=S)n2/N=C/c2ccc(C(=O)OC)cc2)c1`, the inhibition is reported as -5.7%. `CN(C)c1ccc(C(CNC(=O)c2ccc(F)cc2)c2c[nH]c3ccccc23)cc1` (configuration not stated) gave an inhibition of -2.56%. With `CCn1cc(C(=O)NCC(=O)NC(C)(C)CO)c(=O)c2cc3c(cc21)OCO3` the inhibition was 5.44%. Compound `CN(C)c1nc(NN)nc(Nc2ccc(F)cc2)n1` has an inhibition of -0.168%. In the case of `Cc1ccc(NC(=O)c2sc3nc(N)c(C#N)cc3c2N)cc1`, the inhibition is reported as 53.5% (active). Compound `CC1(C)CC(=O)C2=C(C1)N=C1SCCC(=O)N1C2c1ccc(C(F)(F)F)cc1` (configuration not stated) has an inhibition of -0.591%. For `COc1cc(C(=S)N2CCOCC2)ccc1O`, the inhibition was -1.79%. With `S=c1[nH]nc2c3c4c(sc3ncn12)CCCC4` the inhibition was 50.1% (active). In the case of `O=C(CN1CCCCC1)Nc1ccccc1C(=O)NC1CC1`, the inhibition is reported as -5.07%. With `COc1ccc(Cn2c(=O)sc3ccccc32)cc1OC` the inhibition was -9.67%. With `Cc1cccc(NC(=O)c2ccc(S(=O)(=O)N(C)CC3CCCO3)cc2)c1C` (configuration not stated) the inhibition was 1.74%. With `O=C(Cc1ccccc1)NNC1CC(=O)N(c2ccc(Br)cc2)C1=O` (configuration not stated) the inhibition was 4.82%. With `CN(C(=O)c1cccc(NC(=O)Cc2cccc([N+](=O)[O-])c2)c1)C1CCCCC1` the inhibition was -1.19%. In the case of `S=c1[nH]nc(-c2ccncc2)n1/N=C/c1ccccc1Cl`, the inhibition is reported as 73.5% (active). With `Cc1cc(-c2n[nH]c(=S)n2-c2ccc(C)c(C)c2)no1` the inhibition was 45.2% (active). `COC(=O)c1cccc(N2C(=O)C3C4C=CC(CC4)C3C2=O)c1` (configuration not stated) showed an inhibition of -6.25%. For `O=c1[nH]n2c(-c3ccccc3)nc(O)c2c2ccccc12`, the inhibition was -3.66%. In the case of `O=C(COC(=O)c1ncc(Cl)c(Cl)c1Cl)NC1CCS(=O)(=O)C1` (configuration not stated), the inhibition is reported as -7.97%. `S=c1[nH]nc(NCCc2ccccc2)s1` was tested, and the inhibition was 43.1% (active). `NC(=O)Cn1nc([N+](=O)[O-])nc1Oc1ccc(Br)cc1` gave an inhibition of -11.7%. With `Cc1cccc(-n2c(N)c(C(=O)N3CCN(C)CC3)sc2=S)c1` the inhibition was 62.1% (active). `COCCN1C(=O)C(=O)/C(=C(/O)c2ccc(S(=O)(=O)N3CCOCC3)cc2)C1c1ccc(O)c(OC)c1` (configuration not stated) showed an inhibition of -1.29%. Compound `COCCN1C(=O)C(=O)/C(=C(/O)c2ccc(S(=O)(=O)N3CCOCC3)cc2)C1c1ccc(OC)c(OC)c1` (configuration not stated) has an inhibition of -5.33%. Compound `CC1CCc2sc3nc(N4CCN(CCO)CC4)n4ncnc4c3c2C1` (configuration not stated) has an inhibition of -8.25%. `CCn1c(CN2C(=O)CSc3ccccc32)n[nH]c1=S` was tested, and the inhibition was 43.9% (active). Compound `O=[N+]([O-])c1ccccc1/C=N/n1c(COc2ccccc2)n[nH]c1=S` has an inhibition of 34.8%. `COc1cc(C(=O)Nc2ncccc2C)ccc1OCC(=O)N1CCOCC1` was tested, and the inhibition was -6.99%. `CCOc1ccc(CN2CCN(Cc3ccc4cc(F)ccc4n3)CC2CCO)cc1` (configuration not stated) gave an inhibition of -8.75%. For `O=S(=O)(N/N=C\c1cccn1-c1ccccc1)c1ccc2ccccc2c1`, the inhibition was -6.33%. `COc1ccccc1-n1cn[nH]c1=S` was tested, and the inhibition was -7.32%. `CC(=O)c1c(C)[nH]c(=S)c(C#N)c1-c1ccc(F)cc1` gave an inhibition of 5.87%. Work on `COC(=O)c1c(C)[nH]c(C)c1-c1ccc([N+](=O)[O-])cc1` yielded an inhibition of -8.28%. `CCOc1ccc(NC(=O)c2ccc(NC(=O)COC(=O)c3ccc(NC(=O)CC#N)cc3)cc2)cc1` was tested, and the inhibition was 66.2% (active). With `CCOc1ccc(-c2cn(S(=O)(=O)c3cccc4nsnc34)nc2N)cc1` the inhibition was 0.75%. `COC(=O)COc1ccc(C2NC(=O)NC(C)=C2C(=O)NCc2ccccc2)cc1OC` (configuration not stated) gave an inhibition of -1.01%. With `COc1cccc(NC(=O)c2nn(C34CC5CC(CC(C5)C3)C4)cc2[N+](=O)[O-])c1` the inhibition was 0.433%. Compound `COc1ccc2c(C)cc3nnnn3c2c1` has an inhibition of -2.56%. For `Cc1ccc(N2C(=O)CC(Sc3ncn[nH]3)C2=O)cc1` (configuration not stated), the inhibition was 28%. Compound `Cc1ccccc1-n1cc(CNC(=O)C2CCC(=O)N(C3CC3)C2)cn1` (configuration not stated) has an inhibition of -4.71%. Work on `CCCCCCCCn1c2c(c(=N)c3c1CCC3)CCCC2` yielded an inhibition of -6.25%. Work on `Cc1nnc(SCC(=O)NNC(=O)c2ccc(Cl)cc2)n1CC1CCCO1` (configuration not stated) yielded an inhibition of -0.693%. Work on `COc1cc(/C=C/C(=O)OCC(=O)N2CCOCC2)ccc1OCC#N` yielded an inhibition of -3.2%. For `O=c1[nH]c(=S)[nH]c2[nH]c(=S)[nH]c12`, the inhibition was 93.2%. In the case of `Fc1ccc(/C=N/n2c(COc3ccccc3)n[nH]c2=S)cc1`, the inhibition is reported as 13.5%. Work on `CCOc1cc(C(=S)N2CCOCC2)ccc1OS(=O)(=O)c1ccc(Br)cc1` yielded an inhibition of -3.84%. With `COc1cc(OC)c(NC(=O)C2CCCN2C(=O)OCc2ccccc2)cc1Cl` (configuration not stated) the inhibition was -7.18%. With `CC(C)(C)n1nnnc1C(c1ccc2ncccc2c1)N1CCSCC1` (configuration not stated) the inhibition was 1.72%. `Cc1ccccc1N1CC(C(=O)Nc2ccc3c(c2)OCO3)CC1=O` (configuration not stated) was tested, and the inhibition was -5.81%. In the case of `CC(Oc1ccc(F)cc1)C(=O)Nc1ccccc1C(=O)NC1CC1` (configuration not stated), the inhibition is reported as -11.6%. For `Fc1ccccc1/C=N/n1c(-c2cccnc2)n[nH]c1=S`, the inhibition was 47.1% (active). `COc1ccc(NC(=O)c2oc3ccc(S(=O)(=O)N4CCOCC4)cc3c2C)cc1` was tested, and the inhibition was -7.26%. `CC(C)c1ccc(NC(=O)COC(=O)c2ccc(CN3CCCC3=O)cc2)cc1` gave an inhibition of -5.19%. `Cn1c(N)cc(-c2ccc(F)cc2)c(C#N)c1=O` was tested, and the inhibition was -8.38%. In the case of `CC(=O)N(C1=C(Cl)C(=O)c2ccccc2C1=O)c1ccc(C(=O)O)cc1`, the inhibition is reported as 89.2% (active). In the case of `CC(C)NC(=O)NNc1c(Cl)cncc1Cl`, the inhibition is reported as -7.21%. `COC(=O)c1sccc1NC(=O)CC1C(=O)NCCN1C(=O)Nc1ccc(F)cc1F` (configuration not stated) gave an inhibition of -4.83%. `CCn1cc(C(=O)N2CC(C)CC(C)C2)c(=O)c2cc(S(=O)(=O)N3CCCC3)ccc21` (configuration not stated) gave an inhibition of -1.06%. Work on `CCCCCC(O)c1cccc(OCc2ccc3ccccc3n2)c1` (configuration not stated) yielded an inhibition of -6.99%. In the case of `Fc1ccc(Nc2nnns2)cc1`, the inhibition is reported as 48.9% (active). `Cc1ccc(Sc2ccncc2S(N)(=O)=O)cc1` showed an inhibition of -12.3%. In the case of `CCOc1ccc(C(=O)Nc2ccc(S(=O)(=O)Nc3cc(C)on3)cc2)cc1`, the inhibition is reported as -9.24%. In the case of `C/C=C\C=C\C(=O)N1CC2(CC(c3cccc(NC(=O)/C(C)=C\C)c3)=NO2)C[C@H]1C(N)=O` (some centres not stated), the inhibition is reported as -3.46%. `NC(=O)C1CCN(C(=O)c2ccc(F)c(S(=O)(=O)N3CCOCC3)c2)CC1` was tested, and the inhibition was -4.4%. `CC(CN1CCCCC1)OC(=O)c1ccccc1Cl` (configuration not stated) was tested, and the inhibition was -6.81%. `Cc1cc(C)c2c(-c3ccc(F)cc3)c(C#N)c(=O)n(C)c2n1` was tested, and the inhibition was 53.9% (active). Work on `CC(C(=O)O)n1cnc2sc3c(c2c1=O)CCCC3` (configuration not stated) yielded an inhibition of -3.08%. For `COC(=O)c1cccc(-n2[nH]nnc2=S)c1`, the inhibition was 59% (active). For `CCOc1ccc(CCNC(=O)COC(=O)c2c(OC)cccc2OC)cc1OCC`, the inhibition was -6.63%.

Source: PubChem BioAssay AID493012 (Sanford-Burnham Center for Chemical Genomics, 2011)
